Results published in PubChem BioAssay (Tox21).
Values joined by “and” are separate entries in the source; they are usually repeats but may differ in a detail not shown here. Identical values can stand only once. Records with an inconclusive call do not appear. Where a call stands in place of a potency, no number is given. The source holds several records for some structures; these can differ, active in one and inactive in another. Active and inactive are the calls of the source. Unless noted, calls come from the whole dose curve; as a rule, active = well fitted curve in the direction sought with a large enough effect in the repeat runs; inconclusive = weak or mixed curves; inactive = no such curve, though single readings can be large; an effect the other way counts as inactive or inconclusive.

How the values were obtained:
[1] = qHTS assay for small molecules that induce genotoxicity in human embryonic kidney cells expressing luciferase-tagged ATAD5 (AID 651632); note: nearly all actives have a fitted effect of over 15% in size; note: potency is the fitted concentration of half-maximal effect
Procedure, shortened: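 Quantitative HTS in HEK293T expressing luciferase-tagged ATAD5, whose levels rise upon DNA damage. Exposure ran 16 hr at 37C and 5% CO2, with luminescence read 30 min after Amplite addition at room temperature.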

[2] = qHTS assay for small molecules that induce genotoxicity in human embryonic kidney cells expressing luciferase-tagged ATAD5 - cell viability (AID 651634; calls by dose curve; note: nearly all actives have a fitted effect of over 25% in size; note: potency is the fitted concentration of half-maximal effect)
Procedure, shortened: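 After 15.5 hr incubation with compound at 37C, 5% CO2, HEK293T ATAD5-luciferase cells received CellTiter-Fluor reagent; fluorescence intensity was quantified following 30 min at 37C.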

[3] = qHTS assay for small molecule disruptors of the mitochondrial membrane potential (AID 720635); note: potency is the fitted concentration of half-maximal effect
Procedure, shortened: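 Mitochondrial membrane potential tracked with Mito-MPS dye, red aggregates (ex 540/em 590 nm) against green monomers (ex 490/em 535 nm). Compound treatment 1 hr at 37C, dye 30 min in HepG2.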

[4] = qHTS assay to test for compound auto fluorescence at 590 nm (red) in HepG2 cells (AID 720674)
Procedure, shortened: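 We screened compounds on adherent HepG2 cells, incubating them for an hour at 37 C in 5% CO2 before reading emission at 590 nm under 540 nm excitation; values reflect equivalence to Rose Bengal sodium fluorescence.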

[5] = qHTS assay to test for compound auto fluorescence at 535 nm (green) in HepG2 cells (AID 720675)
[6] = qHTS assay to test for compound auto fluorescence at 460 nm (blue) in HEK293 cells (AID 720678)
Procedure, shortened: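 HEK293 cells (2,000 per well, medium with 10% dialyzed FBS) attached for 4-5 hr at 37C, then received compound and stood overnight at 37C, 5% CO2. Blue fluorescence was read at Ex/Em 405/460 nm and expressed relative to triamterene.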

[7] = qHTS assay to test for compound auto fluorescence at 590 nm (red) in HEK293 cells (AID 720679)
Procedure, shortened: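 HEK293 cells (2,000/well, medium with 10% dialyzed FBS) attached for 4-5 hr at 37C, received 23 nL compound and were incubated overnight at 37C, 5% CO2. Red fluorescence was then read at 540/590nm Ex/Em, referenced to Rose Bengal sodium.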

[8] = qHTS assay for small molecule agonists of the p53 signaling pathway - cell viability (AID 651633; calls by dose curve; note: nearly all actives have a fitted effect of over 30% in size; note: potency is the fitted concentration of half-maximal effect)
Procedure, shortened: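 Viability counter-read: CellTiter-Glo luminescence (30 min, room temperature) in the same p53RE-bla plates. These plates had been exposed to compounds for 16 h at 37 C.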

[9] = qHTS assay for small molecule disruptors of the mitochondrial membrane potential - cell viability (AID 720634; calls by dose curve; note: nearly all actives have a fitted effect of over 20% in size; note: potency is the fitted concentration of half-maximal effect)
Procedure, shortened: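 ATP-based luminescent viability readout (CellTiter-Glo, 30 min, room temperature) in HepG2 cells multiplexed with the m-MPI membrane potential dye; compound exposure lasted 1 hr at 37 C.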

Compound	Potency [1]	Potency [2]	Potency [3]	Potency [4]	Potency [5]	Potency [6]	Potency [7]	Potency [8]	Potency [9]
CC(=O)CCC(=O)O	inactive	inactive	inactive	inactive	inactive	inactive	inactive		
O=C1NC(=O)C(c2ccccc2)(c2ccccc2)N1	inactive	inactive	inactive	inactive	inactive	inactive	inactive		
CCN(Cc1c(F)cccc1Cl)c1c([N+](=O)[O-])cc(C(F)(F)F)cc1[N+](=O)[O-]	inactive	inactive	54.5 µM (active)	inactive	inactive	inactive	inactive		
C=C1CC[C@H](O)C/C1=C\C=C1/CCC[C@]2(C)[C@@H]([C@H](C)CCCC(C)C)CC[C@@H]12	inactive		inactive	inactive	inactive	inactive	inactive	26.6 µM (active) and 60.6 µM (active)	
COc1ccc2cc(S(=O)(=O)N[C@H](CC(=O)N[C@H](Cc3ccc(CN4[C@H](C)CCC[C@@H]4C)cc3)C(=O)N(C)C(C)C)c3ccc4c(c3)OCO4)ccc2c1	inactive	57.9 µM (active)	10.3 µM (active)	inactive	inactive	inactive	inactive		
CC(=O)CC(c1ccccc1)c1c(O)c2ccccc2oc1=O (stereo unspecified)		inactive		inactive	inactive	inactive	inactive		inactive
COc1ccc(CN(CCN(C)C)c2ccccn2)cc1		inactive		inactive	inactive	inactive	inactive		
CC/C(=C(\c1ccccc1)c1ccc(OCCN(C)C)cc1)c1ccccc1		29.8 µM (active) and 61.5 µM (active)		inactive	inactive	inactive	inactive	54.5 µM (active) [middle of 5 runs]	
Nc1c2c(nc3ccccc13)CCCC2	inactive	inactive	inactive	inactive	inactive	inactive	inactive	inactive	
CC(C)c1c(C(=O)Nc2ccccc2)c(-c2ccccc2)c(-c2ccc(F)cc2)n1CC[C@@H](O)C[C@@H](O)CC(=O)O				inactive	inactive	inactive	inactive		inactive
C/C=C/C=C/C(=O)O		inactive	inactive	inactive	inactive	inactive	inactive	inactive	inactive
CC(O)(P(=O)(O)O)P(=O)(O)O	inactive	inactive	inactive	inactive	inactive	inactive	inactive	inactive	
Cc1ccc(S(=O)(=O)O)cc1		inactive	inactive	inactive	inactive	inactive	inactive	inactive	
O=C1NS(=O)(=O)c2ccccc21		inactive	inactive	inactive	inactive	inactive	inactive		
F[B-](F)(F)F	inactive	inactive	inactive	inactive	inactive	inactive	inactive		inactive
CCCCC(CC)C(=O)O (stereo unspecified)			inactive and 6.86 µM (active)	inactive	inactive	inactive	inactive	inactive	inactive
CC(C)NCC(O)c1ccc(O)c(O)c1 (stereo unspecified)		inactive	inactive	inactive	inactive	inactive	inactive	inactive	inactive
CCCCCCc1ccc(O)cc1O	inactive	inactive	5.96 µM (active) and 4.87 µM (active) and 6.86 µM (active)	inactive	inactive	inactive	inactive	inactive and 54.6 µM (active) and 61.1 µM (active)	
CCCCCCCCCCCCCCCC[N+](C)(C)Cc1ccccc1	inactive	29.8 µM (active) and 79.4 µM (active)	4.22 µM (active) and 10 µM (active) and 13.9 µM (active)	inactive	inactive	inactive	inactive	11.9 µM (active) and 35.5 µM (active) and 39.3 µM (active)	
O=C(Nc1ncc([N+](=O)[O-])s1)c1cccs1	3.76 µM (active)	26.6 µM (active)	0.668 µM (active)	inactive	inactive	inactive	inactive		15 µM (active)
O=S1(=O)OC(c2ccc(O)cc2)(c2ccc(O)cc2)c2ccccc21	inactive	48.6 µM (active) and 8.63 µM (active)		inactive	inactive	inactive	inactive	inactive	
O=CC(=O)c1ccccc1		inactive		inactive	inactive	inactive	inactive	inactive	
C1=CC2C3C=CC(C3)C2C1 (stereo unspecified)	inactive	inactive		inactive	inactive	inactive	inactive	inactive	
CN1[C@@H]2CC(OC(=O)[C@H](CO)c3ccccc3)C[C@H]1[C@@H]1O[C@@H]12 (stereo partly specified)	inactive	inactive		inactive	inactive	inactive	inactive	inactive	
CN1CCC[C@H]1c1cccnc1	inactive	inactive	inactive	inactive	inactive	inactive	inactive		inactive
